Assay results as given in PubChem BioAssay (NCI).
About 83,000 compounds went through this panel and 20% of them were active in at least one assay; those are over-represented in the sample as a whole.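 Growth was measured after 48 h exposure to one concentration of compound in 96-well plates. Values under 10 count as active.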 Activity calls are given as the source filed them.

Tested on: SK-MEL-5 melanoma
Test: NCI-60 one-dose screen, 48 h (100 = growth as untreated, 0 = no growth, -100 = all killed)
Settings: 10 µM
Description: Growth inhibition of the SK-MEL-5 human tumor cell line is measured as a screen for anti-cancer activity. Cells are grown in 96 well plates and exposed to the test compound for 48 hours. Compounds are tested at a single concentration, which is 10^-5 M for most compounds. The reported endpoint is percent growth (GI% or GIPRCNT), where numbers from 0 - 100% represent growth inhibition, and numbers from -100% - 0 represent cell death. For example, a value of 40 represents 60% growth inhibition. A value of 0 means no net growth occurred over the course of the experiment. A value of -40 indicates 40% of cells at the beginning of the experiment died by the end of the experiment. A value of -100 means all cells are dead at the end of the experiment.
NCI-60 Human Tumor Cell Lines Screen was performed using the standard one-dose NCI protocol, which is described in more detail at https://dtp.cancer.gov/discovery_development/nci-60/default.htm.
Compounds with GIPRCNT values below 10 were considered active. Activity score was based on GIPRCNT using the following formula: […]
Score is 0 for GIPRCNT values of 100 or above, 50 for GIPRCNT values of 0, and 100 for GIPRCNT values of -100.

SMILES	growth
COc1ccc(C2c3sc4ccc(C)cc4c3Oc3nc(N)nc(N)c32)cc1 (stereo not given)	92.9% (inactive)
COc1ccc(OC)c(-n2cc(C#N)c(N)c2C(=O)c2ccc(Cl)cc2Cl)c1	54.2% (inactive)
CC(C)(C)c1cc(/C=C2\S/C(=N/c3ncn[nH]3)NC2=O)cc(C(C)(C)C)c1O	-25.2% (active)
Cn1cc(-c2nnc(N)nc2-c2c[nH]c3ccccc23)c2cc(Br)cnc21	-72.8% (active)
Cc1cc(N=C2NC(=O)/C(=C/c3cc(C(C)(C)C)c(O)c(C(C)(C)C)c3)S2)n[nH]1	-72.8% (active)
COc1ccc2[nH]cc(-c3nc(N)nnc3-c3cn(C)c4ncc(Br)cc34)c2c1	-50.1% (active)
O=C(CN1CCN(c2ncnc3c2cnn3-c2ccccc2)CC1)Nc1ccc(Br)cc1	9.44% (active)
Cc1ccc(COc2ccc(NC(=O)Nc3ccc(Cl)c(C(F)(F)F)c3)cc2)cc1	79.9% (inactive)
CCn1c(SCC(=O)Nc2ccc(-c3nc4ccccc4[nH]3)cc2)nc2ccccc2c1=O	-51.2% (active)
Fc1ccc(/C=C/c2nc3ccccc3n3c(-c4ccc(Cl)cc4)nnc23)cc1	76.5% (inactive)
COc1cc(-c2nc3ccc(C)cc3[nH]2)ccc1OCc1nnc(-c2ccccc2Br)o1	41.1% (inactive)
C#CCOc1cc(N(CC)CC)ccc1C(C(=O)NC(C)(C)C)N(C(=O)C1CCc2cc(F)ccc2O1)c1ccc(F)cc1F (stereo not given)	11.2% (inactive)
O=C(Nc1ccc(OCc2ccc(Cl)cc2)cc1)Nc1ccc(Cl)c(C(F)(F)F)c1	-81.4% (active)
Fc1ccc(-c2csc(Nc3cccc(Nc4nc(-c5ccc(F)cc5)cs4)c3)n2)cc1	61.2% (inactive)
O=C(CSc1nc2ccccc2c(=O)n1-c1ccc(Cl)cc1)Nc1ccc(-c2nc3ccccc3[nH]2)cc1	47.7% (inactive)
C#C[C@]1(O)CC[C@H]2[C@@H]3CC=C4c5sc(Nc6cc(C)cc(C)n6)nc5CC[C@]4(C)[C@H]3CC[C@@]21C	-99.7% (active)
COc1cc(C2CC(c3ccc(Oc4ccc(Cl)cc4)cc3)=NN2c2nc(-c3ccc(Cl)cc3)c(C#N)c(N3CCOCC3)n2)cc(OC)c1OC (stereo not given)	97.8% (inactive)
COc1ccc(C2c3sc4ccc(C)cc4c3Oc3nc[nH]c(=O)c32)cc1 (stereo not given)	88.8% (inactive)
CC1[C@H]2[C@H](C[C@H]3[C@@H]4CC=C5c6sc(Nc7cccc(Cl)n7)nc6CC[C@]5(C)[C@H]4CC[C@@]32C)O[C@]12CC[C@@H](C)CO2 (stereo not given in full)	59.3% (inactive)
Cn1cc(-c2nnc(N)nc2-c2c[nH]c3ccc(F)cc23)c2cc(Br)cnc21	81.9% (inactive)

SMILES	growth
C#C[C@]1(O)CC[C@H]2[C@@H]3CC=C4c5sc(Nc6ccc(C(F)(F)F)cn6)nc5CC[C@]4(C)[C@H]3CC[C@@]21C	-97.1% (active)
Cc1ccc2c(c1)C(=O)/C(=C/c1c[nH]c3ccccc13)S2	59% (inactive)
O=C(CN1CCN(c2ncnc3c2cnn3-c2ccccc2)CC1)Nc1ccc(Cl)cc1	0.35% (active)
O=C1S/C(=C\c2ccc([N+](=O)[O-])cc2)C(=O)N1CCN1CCCCC1	101% (inactive)
COC(=O)CNC(=O)COc1c(OC)c(OC)cc2oc(-c3cccc(C(=O)Nc4ccc(Cl)cc4)c3)cc(=O)c12	4.43% (active)
COc1ccc(NCc2cn(-c3ccc(C(=O)O)cc3)nc2-c2ccc(F)cc2)cc1C(F)(F)F	26.7% (inactive)
Cc1cc(N=C2NC(=O)S/C2=C\c2ccc(F)cc2)n[nH]1	16.5% (inactive)
O=[N+]([O-])c1cccc(-c2nnc3c(/C=C/c4ccccc4O)nc4ccccc4n23)c1	19.6% (inactive)
Cc1ccc2sc3c(c2c1)Oc1nc[nH]c(=O)c1C3c1cccc(F)c1 (stereo not given)	96.4% (inactive)
COc1ccc(Cc2nn(CC(=O)N/N=C/c3ccc([N+](=O)[O-])cc3)c(=O)c3c(C)noc23)cc1	92.8% (inactive)
CCOC(=O)c1ccc(NC(=O)CSC(CC(=O)c2sc(Nc3ccccn3)nc2C)c2ccccc2F)cc1 (stereo not given)	7.25% (active)
O=C(CC(=O)Nc1ccc(Oc2ncnc3scc(Nc4n[nH]c(=S)s4)c23)cc1)Nc1ccc(Br)cc1	98% (inactive)
O=C1NC(=S)S/C1=C\c1cn(-c2ccccc2)nc1-c1ccc([N+](=O)[O-])cc1	-33.3% (active)
O=C(Nc1ccc(OCC(=O)c2ccc(Cl)cc2)cc1)Nc1ccc(Cl)c(C(F)(F)F)c1	53.8% (inactive)
CC1(C)CC(=O)C2=C(C1)N(Cc1ccc(C(=O)O)cc1)C1=C(C(=O)CC(C)(C)C1)C2c1ccc(Cl)cc1	99.9% (inactive)
C#C[C@]1(O)CC[C@H]2[C@@H]3CC=C4c5sc(Nc6ccc(N(C)C)cc6)nc5CC[C@]4(C)[C@H]3CC[C@@]21C	0.6% (active)
COc1cc2oc(-c3cccc(C(=O)Nc4ccc(Cl)cc4)c3)cc(=O)c2c(OCCN)c1OC	-94.7% (active)
Cn1cc(-c2cc3nc(-c4c[nH]c5ccccc45)cc(N)n3n2)c2cc(Cl)ccc21	-99% (active)
COc1ccccc1-n1cc(C#N)c(N)c1C(=O)c1ccc(Cl)cc1Cl	17.3% (inactive)
O=C(CSc1nc2ccccc2c(=O)n1-c1ccc(Cl)cc1)Nc1ccc(-c2nc3ccc([N+](=O)[O-])cc3[nH]2)cc1	65.3% (inactive)
